# Measured values from the supplement of paper PMC6992640.
# Tested on: WHIM30 (cells of a triple-negative basal-like breast cancer xenograft)
# Assay: cell viability of combination (% of vehicle); higher = less cytotoxic
# Conditions: 1 µM; 72 h; partner dose: 10 nM
# Description: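 PDX cells were treated for 72 h with each drug at 1 µM plus carfilzomib (10 nM; 100 nM for WHIM2). Luciferase viability is expressed as percent of vehicle.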
row,Structure (SMILES),cell viability of combination
1,Cc1ccc(NC(=O)c2ccc(CN3CCN(C)CC3)cc2)cc1Nc1nc(-c2cccnc2)cs1 [Masitinib (AB1010)] + CC(C)C[C@H](NC(=O)[C@H](CCc1ccccc1)NC(=O)CN1CCOCC1)C(=O)N[C@@H](Cc1ccccc1)C(=O)N[C@@H](CC(C)C)C(=O)[C@@]1(C)CO1 [Carfilzomib],28.7
2,COC(=O)c1ccc2c(c1)NC(=O)C2=C(Nc1ccc(N(C)C(=O)CN2CCN(C)CC2)cc1)c1ccccc1 [Nintedanib (BIBF 1120)] + CC(C)C[C@H](NC(=O)[C@H](CCc1ccccc1)NC(=O)CN1CCOCC1)C(=O)N[C@@H](Cc1ccccc1)C(=O)N[C@@H](CC(C)C)C(=O)[C@@]1(C)CO1 [Carfilzomib],24.9
3,COc1cc(Nc2c(C#N)cnc3cc(OCCCN4CCN(C)CC4)c(OC)cc23)c(Cl)cc1Cl [Bosutinib (SKI-606)] + CC(C)C[C@H](NC(=O)[C@H](CCc1ccccc1)NC(=O)CN1CCOCC1)C(=O)N[C@@H](Cc1ccccc1)C(=O)N[C@@H](CC(C)C)C(=O)[C@@]1(C)CO1 [Carfilzomib],20.9
4,CC(=O)c1cc2c(o1)C(=O)c1ccccc1C2=O [Napabucasin] + CC(C)C[C@H](NC(=O)[C@H](CCc1ccccc1)NC(=O)CN1CCOCC1)C(=O)N[C@@H](Cc1ccccc1)C(=O)N[C@@H](CC(C)C)C(=O)[C@@]1(C)CO1 [Carfilzomib],5.17
5,Nc1ccc2cc3ccc([NH3+])cc3nc2c1.Nc1ccc2cc3ccc([NH3+])cc3nc2c1.O=S(=O)([O-])[O-] [Proflavine Hemisulfate] + CC(C)C[C@H](NC(=O)[C@H](CCc1ccccc1)NC(=O)CN1CCOCC1)C(=O)N[C@@H](Cc1ccccc1)C(=O)N[C@@H](CC(C)C)C(=O)[C@@]1(C)CO1 [Carfilzomib],11.2
6,CC(C)c1nc(CN(C)C(=O)NC(C(=O)NC(Cc2ccccc2)CC(O)C(Cc2ccccc2)NC(=O)OCc2cncs2)C(C)C)cs1 (stereo not given) [Ritonavir] + CC(C)C[C@H](NC(=O)[C@H](CCc1ccccc1)NC(=O)CN1CCOCC1)C(=O)N[C@@H](Cc1ccccc1)C(=O)N[C@@H](CC(C)C)C(=O)[C@@]1(C)CO1 [Carfilzomib],27.3
7,CN(C(=O)CN(CCO)CC(=O)N(C)C(C)(C)Cc1ccccc1)C(C)(C)Cc1ccccc1 [Oxethazaine] + CC(C)C[C@H](NC(=O)[C@H](CCc1ccccc1)NC(=O)CN1CCOCC1)C(=O)N[C@@H](Cc1ccccc1)C(=O)N[C@@H](CC(C)C)C(=O)[C@@]1(C)CO1 [Carfilzomib],20.8
8,Cc1cc(Nc2ncc(Cl)c(Nc3ccccc3S(=O)(=O)C(C)C)n2)c(OC(C)C)cc1C1CCNCC1 + CC(C)C[C@H](NC(=O)[C@H](CCc1ccccc1)NC(=O)CN1CCOCC1)C(=O)N[C@@H](Cc1ccccc1)C(=O)N[C@@H](CC(C)C)C(=O)[C@@]1(C)CO1 [Carfilzomib],7.66
9,CC[C@@]1(O)C(=O)OCc2c1cc1n(c2=O)Cc2cc3c(CN(C)C)c(O)ccc3nc2-1 [Topotecan] + CC(C)C[C@H](NC(=O)[C@H](CCc1ccccc1)NC(=O)CN1CCOCC1)C(=O)N[C@@H](Cc1ccccc1)C(=O)N[C@@H](CC(C)C)C(=O)[C@@]1(C)CO1 [Carfilzomib],7.16
10,CCCCCOc1ccc(-c2ccc(-c3ccc(C(=O)N[C@H]4C[C@@H](O)[C@@H](O)NC(=O)[C@@H]5[C@@H](O)[C@@H](C)CN5C(=O)[C@H]([C@@H](C)O)NC(=O)[C@H]([C@H](O)[C@@H](O)c5ccc(O)cc5)NC(=O)[C@@H]5C[C@@H](O)CN5C(=O)[C@H]([C@@H](C)O)NC4=O)cc3)cc2)cc1 [Anidulafungin] + CC(C)C[C@H](NC(=O)[C@H](CCc1ccccc1)NC(=O)CN1CCOCC1)C(=O)N[C@@H](Cc1ccccc1)C(=O)N[C@@H](CC(C)C)C(=O)[C@@]1(C)CO1 [Carfilzomib],16.7
11,Cc1c(Cl)cccc1Nc1ccccc1C(=O)O [Tolfenamic Acid] + CC(C)C[C@H](NC(=O)[C@H](CCc1ccccc1)NC(=O)CN1CCOCC1)C(=O)N[C@@H](Cc1ccccc1)C(=O)N[C@@H](CC(C)C)C(=O)[C@@]1(C)CO1 [Carfilzomib],20.7
12,CC1=C(C(=O)OC(C)C)C(c2cccc([N+](=O)[O-])c2)C(C(=O)OC2CN(C(c3ccccc3)c3ccccc3)C2)=C(N)N1 (stereo not given) [Azelnidipine] + CC(C)C[C@H](NC(=O)[C@H](CCc1ccccc1)NC(=O)CN1CCOCC1)C(=O)N[C@@H](Cc1ccccc1)C(=O)N[C@@H](CC(C)C)C(=O)[C@@]1(C)CO1 [Carfilzomib],14.5
13,Cc1nc(Nc2ncc(C(=O)Nc3c(C)cccc3Cl)s2)cc(N2CCN(CCO)CC2)n1 + CC(C)C[C@H](NC(=O)[C@H](CCc1ccccc1)NC(=O)CN1CCOCC1)C(=O)N[C@@H](Cc1ccccc1)C(=O)N[C@@H](CC(C)C)C(=O)[C@@]1(C)CO1 [Carfilzomib],26.6
14,Cl.Cl.O=C1c2c(O)ccc(O)c2C(=O)c2c(NCCNCCO)ccc(NCCNCCO)c21 [Mitoxantrone HCl] + CC(C)C[C@H](NC(=O)[C@H](CCc1ccccc1)NC(=O)CN1CCOCC1)C(=O)N[C@@H](Cc1ccccc1)C(=O)N[C@@H](CC(C)C)C(=O)[C@@]1(C)CO1 [Carfilzomib],5.21
15,CCOc1cc2ncc(C#N)c(Nc3ccc(F)c(Cl)c3)c2cc1NC(=O)C=CCN(C)C [Pelitinib (EKB-569)] + CC(C)C[C@H](NC(=O)[C@H](CCc1ccccc1)NC(=O)CN1CCOCC1)C(=O)N[C@@H](Cc1ccccc1)C(=O)N[C@@H](CC(C)C)C(=O)[C@@]1(C)CO1 [Carfilzomib],5.92
16,CC(O)C(=O)O.CCOc1ccc2nc3cc(N)ccc3c(N)c2c1.O [Ethacridine lactate monohydrate] + CC(C)C[C@H](NC(=O)[C@H](CCc1ccccc1)NC(=O)CN1CCOCC1)C(=O)N[C@@H](Cc1ccccc1)C(=O)N[C@@H](CC(C)C)C(=O)[C@@]1(C)CO1 [Carfilzomib],15.2
17,CCCCc1oc2ccc(NS(C)(=O)=O)cc2c1C(=O)c1ccc(OCCCN(CCCC)CCCC)cc1 [Dronedarone] + CC(C)C[C@H](NC(=O)[C@H](CCc1ccccc1)NC(=O)CN1CCOCC1)C(=O)N[C@@H](Cc1ccccc1)C(=O)N[C@@H](CC(C)C)C(=O)[C@@]1(C)CO1 [Carfilzomib],19
18,CN1CCN(CCCN2c3ccccc3Sc3ccc(C(F)(F)F)cc32)CC1.Cl.Cl [Trifluoperazine 2HCl] + CC(C)C[C@H](NC(=O)[C@H](CCc1ccccc1)NC(=O)CN1CCOCC1)C(=O)N[C@@H](Cc1ccccc1)C(=O)N[C@@H](CC(C)C)C(=O)[C@@]1(C)CO1 [Carfilzomib],16.7
19,Cc1cccc(CN2CCN(C(c3ccccc3)c3ccc(Cl)cc3)CC2)c1.Cl.Cl (stereo not given) [Meclizine 2HCl] + CC(C)C[C@H](NC(=O)[C@H](CCc1ccccc1)NC(=O)CN1CCOCC1)C(=O)N[C@@H](Cc1ccccc1)C(=O)N[C@@H](CC(C)C)C(=O)[C@@]1(C)CO1 [Carfilzomib],11.7
20,Clc1ccc(C(Cn2ccnc2)OCc2ccc(Sc3ccccc3)cc2)c(Cl)c1.O=[N+]([O-])O (stereo not given) [Fenticonazole Nitrate] + CC(C)C[C@H](NC(=O)[C@H](CCc1ccccc1)NC(=O)CN1CCOCC1)C(=O)N[C@@H](Cc1ccccc1)C(=O)N[C@@H](CC(C)C)C(=O)[C@@]1(C)CO1 [Carfilzomib],21.1
